Assay results: PubChem BioAssay (NCI)
Several values for one entry are separate records, joined by “and”; a condition that tells them apart may be missing. Equal entries are not always repeated. Compounds without any hit were thinned out: in the full panel of roughly 79,000, 15% have a hit. Activity calls are given as the source filed them. Rule as the data show it: active = growth inhibition above about 70%; inactive = the rest.

Key:
[1] = NCI Yeast Anticancer Drug Screen. Data for the rad52 strain (AID 147);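 also: 0% = growth of vehicle-treated control cultures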; conditions: S. cerevisiae rad52 mutant growth inhibition, hits give high values
Method in brief: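 Measured: yeast growth inhibition. System: strain with a defined DNA damage repair alteration. Reference: vehicle-treated control cultures.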

[2] = NCI Yeast Anticancer Drug Screen. Data for the wt1 strain (AID 149);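 also: 0% = growth of vehicle-treated wt1 cultures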; conditions: S. cerevisiae wt1 strain (SPY 50644) growth inhibition, hits give high values
Method in brief: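 wt1 strain grown with compound or vehicle; inhibition taken from the growth difference.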

[3] = NCI Yeast Anticancer Drug Screen. Data for the rad50EPP+ strain (AID 151);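 also: 0% = growth of vehicle-treated control cultures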; conditions: S. cerevisiae rad50 mutant strain, hits give high values
Method in brief: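 One strain with a rad50 alteration (rad50EPP+) was compound-treated, its growth then compared to that of vehicle controls.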

[4] = NCI Yeast Anticancer Drug Screen. Data for the rad50 strain (AID 155);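 also: 0% = growth of vehicle-only cultures of the same strain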; conditions: S. cerevisiae rad50 strain growth inhibition, hits give high values
Method in brief: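 DNA repair mutant yeast, compound exposure, growth read-out; inhibition is taken relative to vehicle.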

[5] = NCI Yeast Anticancer Drug Screen. Data for the mec2-1 strain (AID 157); conditions: S. cerevisiae mec2-1 strain, hits give high values
Method in brief: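 Test agents were screened against the mec2-1 yeast strain, with defined DNA repair or cell cycle alteration. Growth was scored as inhibition against vehicle-only controls.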

[6] = NCI Yeast Anticancer Drug Screen. Data for the rad14 strain (AID 159);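 also: 0% = growth of vehicle-treated control cultures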; conditions: S. cerevisiae rad14 strain growth inhibition, hits give high values
Method in brief: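 DNA repair-defective yeast, compound-exposed; % growth inhibition derived by comparison with vehicle-treated controls.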

[7] = NCI Yeast Anticancer Drug Screen. Data for the sgs1 mgt1 strain (AID 161);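 also: 0% = growth of cultures given vehicle only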; conditions: S. cerevisiae sgs1 mgt1 strain, hits give high values
Method in brief: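 Genetically altered yeast, compound exposure, growth inhibition relative to vehicle.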

[8] = NCI Yeast Anticancer Drug Screen. Data for the CLN2oe strain (AID 163);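 also: 0% = growth of vehicle-only control cultures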; conditions: S. cerevisiae CLN2oe strain, hits give high values
Method in brief: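 Here, growth inhibition in a cell-cycle-altered yeast strain after compound exposure was quantified against vehicle control growth.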

[9] = NCI Yeast Anticancer Drug Screen. Data for the cln2 rad14 strain (AID 165);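 also: 0% = growth equal to vehicle treated cultures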; conditions: S. cerevisiae cln2 rad14 strain, hits give high values
Method in brief: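 Growth of compound-exposed yeast (cln2 rad14 genotype) measured and expressed as inhibition relative to vehicle.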

[10] = NCI Yeast Anticancer Drug Screen. Data for the bub3 strain (AID 167); conditions: S. cerevisiae bub3 mutant strain, hits give high values
Method in brief: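 In this screen, a yeast mutant lacking normal mitotic checkpoint function is challenged with compound. Relative growth versus vehicle gives the inhibition value.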

[11] = NCI Yeast Anticancer Drug Screen. Data for the mlh1 strain (AID 171);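 also: 0% = growth of vehicle-treated control cultures of the same strain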; conditions: S. cerevisiae mlh1 strain growth inhibition, hits give high values
Method in brief: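 Here the genetically defined yeast mutant is grown with each compound, and the extent to which its growth falls below that of vehicle-exposed cells is reported.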

[12] = NCI Yeast Anticancer Drug Screen. Data for the sgs1 strain (AID 173);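 also: 0% = growth of vehicle-only control cultures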; conditions: S. cerevisiae sgs1 mutant, hits give high values
Method in brief: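 Relative growth inhibition, referenced to vehicle, was determined in a yeast strain with a defined alteration affecting DNA damage repair or cell cycle control after compound exposure.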

[13] = NCI Yeast Anticancer Drug Screen. Data for the mlh1 rad18 strain (AID 175); conditions: S. cerevisiae mlh1 rad18 strain growth inhibition, hits give high values
Method in brief: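 In this whole-cell yeast screen, a strain with altered DNA damage repair is challenged with compound, and its growth is measured against matched vehicle-treated controls.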

[14] = NCI Yeast Anticancer Drug Screen. Data for the rad18 strain (AID 177); conditions: S. cerevisiae rad18 mutant growth inhibition, hits give high values
Method in brief: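 Screen uses a yeast strain with a defined lesion in DNA damage repair; compound effect is read as loss of growth compared to untreated vehicle cultures.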

[15] = at 5.0 µM (retest, dose inferred, filed as 0.5)
[16] = at 50.0 µM (retest, dose inferred, filed as 5.0)

Measured: growth inhibition

CCCCCC#CCOC(=O)C(=[N+]=[N-])P(=O)(c1ccccc1)c1ccccc1
inactive: [1]; at 1.2 µM 7% | [1]; at 3.7 µM 16% | [1]; at 11.0 µM 7% | [1]; at 33.0 µM 10% | [2]; at 1.2 µM 3% | [2]; at 3.7 µM -2% | [2]; at 11.0 µM 3% | [2]; at 33.0 µM -2% | [3]; at 1.2 µM 21% | [3]; at 3.7 µM 13% | [3]; at 11.0 µM 26% | [3]; at 33.0 µM 14% | [3]; at 100.0 µM 6% | [4]; at 1.2 µM 14% | [4]; at 3.7 µM 21% | [4]; [15] -6% | [4]; at 11.0 µM 13% | [4]; at 33.0 µM 13% | [5]; at 1.2 µM 11% | [5]; at 3.7 µM 7% | [5]; [15] -6% | [5]; at 11.0 µM -3% | [5]; at 33.0 µM -4% | [6]; at 1.2 µM -11% | [6]; at 3.7 µM -6% | [6]; at 11.0 µM -9% | [6]; at 33.0 µM -6% | [7]; [15] 8% | [7]; [16] 46% | [8]; at 1.2 µM 7% | [8]; at 3.7 µM 5% | [8]; at 11.0 µM 9% | [8]; at 33.0 µM -1% | [9]; [15] 37% | [10]; at 1.2 µM 1% | [10]; at 3.7 µM 0% | [10]; [15] 8% | [10]; at 11.0 µM -23% | [10]; at 33.0 µM -23% | [11]; at 1.2 µM 28% | [11]; at 3.7 µM 23% | [11]; at 11.0 µM 26% | [11]; at 33.0 µM 20% | [12]; at 1.2 µM 17% | [12]; at 3.7 µM 21% | [12]; at 11.0 µM 15% | [12]; at 33.0 µM 16% | [13]; [15] 22% | [14]; at 1.2 µM 7% | [14]; at 3.7 µM 8% | [14]; at 11.0 µM 7% | [14]; at 33.0 µM 14%
active: [1]; at 100.0 µM 96% | [2]; at 100.0 µM 96% | [4]; [16] 94% | [4]; at 50.0 µM 87.8% | [4]; at 100.0 µM 95% | [5]; [16] 97% | [5]; at 50.0 µM 90.5% | [5]; at 100.0 µM 95% | [6]; at 100.0 µM 94% | [7]; at 50.0 µM 90.8% | [8]; at 100.0 µM 96% | [9]; [16] 96% | [9]; at 50.0 µM 86.7% | [10]; [16] 95% | [10]; at 50.0 µM 89.3% | [10]; at 100.0 µM 95% | [11]; at 100.0 µM 97% | [12]; at 100.0 µM 98% | [13]; [16] 96% | [13]; at 50.0 µM 87% | [14]; at 100.0 µM 96%

COc1ccc(/C(C#N)=C/c2ccc(OC)c(OC)c2)cc1
inactive: [1]; at 1.2 µM 10% | [1]; at 3.7 µM -6% | [1]; at 11.0 µM -1% | [1]; at 33.0 µM -13% | [1]; at 100.0 µM 21% | [2]; at 1.2 µM -37% | [2]; at 3.7 µM -21% | [2]; at 11.0 µM -22% | [2]; at 33.0 µM -23% | [2]; at 100.0 µM 0% | [3]; at 1.2 µM -17% | [3]; at 3.7 µM 0% | [3]; at 11.0 µM 8% | [3]; at 33.0 µM 60% | [3]; at 100.0 µM 54% | [4]; at 1.2 µM 2% | [4]; at 3.7 µM -4% | [4]; [15] 46% | [4]; at 11.0 µM -12% | [4]; at 33.0 µM 6% | [4]; at 50.0 µM 15.1% and 51.5% | [4]; at 100.0 µM 14% | [5]; at 1.2 µM -11% | [5]; at 3.7 µM -7% | [5]; [15] 56% | [5]; at 11.0 µM -21% | [5]; at 33.0 µM -10% | [5]; at 50.0 µM 43.8% and 38%
active: [4]; [16] 83% | [5]; [16] 92%
